Screens deposited in PubChem BioAssay by National Center for Advancing Translational Sciences (NCATS).
Hits are enriched below; roughly 7.5% of the tested compounds scored in any of these assays.
FLuc counter = firefly luciferase modulation, counter-screen for miR-21 project; P08659; purified FLuc, Km substrates, luminescence inhibition; Potency, µM (series often up to 57.5 µM), inactives show at the highest dose activity change, negative = inhibition, actives largely listed as inhibitors; 6.9% of 360,000 active; AID 588342;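 further: plate controls were vehicle for no effect and reference inhibitor for full effect; nearly all actives have a fitted effect of over 55% in size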
Target sequence (P08659 whole entry, looked up): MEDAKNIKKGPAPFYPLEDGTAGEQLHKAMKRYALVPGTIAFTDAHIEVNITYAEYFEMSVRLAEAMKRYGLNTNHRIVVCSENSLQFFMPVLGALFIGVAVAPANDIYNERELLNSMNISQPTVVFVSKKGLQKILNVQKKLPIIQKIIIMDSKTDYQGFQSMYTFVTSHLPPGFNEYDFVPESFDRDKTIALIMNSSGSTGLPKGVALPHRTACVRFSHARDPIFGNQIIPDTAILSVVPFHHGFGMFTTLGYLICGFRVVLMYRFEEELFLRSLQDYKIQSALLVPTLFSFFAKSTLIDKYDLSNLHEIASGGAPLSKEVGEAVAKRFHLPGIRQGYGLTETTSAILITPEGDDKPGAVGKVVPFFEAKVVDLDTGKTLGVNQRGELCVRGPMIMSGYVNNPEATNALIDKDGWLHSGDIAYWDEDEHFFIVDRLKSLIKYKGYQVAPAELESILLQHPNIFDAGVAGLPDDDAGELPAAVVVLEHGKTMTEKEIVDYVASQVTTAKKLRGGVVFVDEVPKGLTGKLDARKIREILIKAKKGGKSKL
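Purified P. pyralis luciferase, 10 nM final, with Km-level 10 uM D-luciferin and 10 uM ATP in 50 mM Tris acetate pH 7.5, 10 mM Mg acetate, 0.01% Tween-20, 0.05% BSA; 6-point qHTS titration about 60 µM downward; luminescence read.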
SMN2 splice up = enhancers of SMN2 splice variant expression. HEK293 SMN2-luciferase splicing reporter, luminescence, 30-36 h. Potency, µM (highest dose often 46.1 µM), for inactives: at the top dose activity change, positive = activation, usual class: activators. 2.8% of 210,000 active. AID 1458; further: % of control where 0% means no effect; nearly all actives have a fitted effect of over 55% in size
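HEK293 cells carry an SMN2 […]–luciferase reporter in which exon 7 inclusion puts luciferase in frame. Cells were plated 10-12 h before compound addition, then incubated 30-36 h at 37C. ONE-Glo luminescence was read; sodium butyrate at 4.5 mM final served as control.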
ELG1 genotox = induces genotoxicity in HEK293T cells with luciferase-tagged ELG1; Potency, µM (series often up to 46 µM), inactives show top-dose activity change, positive = activation, most hits filed as activators; HEK293T ELG1-luciferase reporter, luminescence, 16 h; 1.3% of 330,000 active; further: % of control where 0% means no effect; nearly all actives have a fitted effect of over 60% in size
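HEK293T cells expressing luciferase-tagged ELG1 were treated with compound or DMSO for 16 hr at 37°C. Luciferase activity was then read after 30 min with ONE-Glo at room temperature; rising signal flags genetic stress.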
KinaseGlo FLuc = counter-screen: inhibitors of Kinase-Glo firefly luciferase. Q27757. Kinase-Glo luciferase, ATP luminescence, 8 min. Potency, µM (top dose mostly 38.3 µM), without a hit: at the highest dose activity change, negative = inhibition, most hits filed as inhibitors. 0.28% of 200,000 active. AID 1379; further: on the % scale 0 is the no-effect control and ±100 the full control effect; nearly all actives have a fitted effect of over 60% in size
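Recombinant Kinase-Glo luciferase, 10 uM ATP (linear range), luciferin; imidazole pH 7.2 / KCl / MgCl2 / Tween / BSA buffer; 8 min RT; luminescence.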
NPC1 promoter act = activates the NPC1 promoter | Huh7 NPC1 promoter luciferase reporter, 24 h | Potency, µM (top dose mostly 9.22 µM), for the others: at the highest dose activation, hits mostly activators | 2.4% of 320,000 active | AID 485313; further: % of control where 0% means no effect; nearly all actives have a fitted effect of over 60% in size
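Readout is luciferase luminescence, reflecting NPC1 promoter activation in stably transfected Huh7 cells after 24 h compound exposure at 37 °C in reduced-serum medium with 10% FBS.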
Rab9 prom act = Rab9 promoter activation. Huh7 Rab9 promoter-luciferase reporter, luminescence, 24 h. Potency, µM (series often up to 9.22 µM), for the others: at the highest dose activation, negative = inhibition, hits mostly activators. 2.8% of 320,000 active. AID 485297; further: % of control where 0% means no effect; nearly all actives have a fitted effect of over 60% in size
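Huh7 cells stably carrying Rab9 promoter–luciferase reporter, plated 1500 cells/well, compound added after 2 h and incubated 24 h at 37 °C; luciferase luminescence then read after 10 min with detection reagent.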
* marks the source's active call; other numbers are inactive results; ? = inconclusive; nt = not tested or not shown; [ ] = dose if it differs, or a comment. The call rests on the fitted dose curve; in most records, active means well fitted curve in the direction sought with a large enough effect; inconclusive means small, poorly fitted or top-dose-only effect, or another doubt; inactive means no such curve, though single readings can be large; an effect the other way counts as inactive or inconclusive. Potency means the concentration at half of the fitted maximal effect.

SMILES	FLuc counter	SMN2 splice up	ELG1 genotox	KinaseGlo FLuc	NPC1 promoter act	Rab9 prom act
Cc1cccc(OCC(=O)Nc2ccccc2OCc2cc(=O)n3cc(C)ccc3n2)c1	6%	nt	nt	nt	nt	nt
CC(=O)c1ccccc1OCC(O)Cn1c(CO)nc2ccccc21 (stereo not given)	24µM*	6%	nt	nt	nt	nt
Cn1c(NC(=O)/C=C/c2ccc(Cl)c(Cl)c2)cc(=O)n(C)c1=O	-19%	22%	?	1%	28%	22%
C/C(=N\N=c1/sc2ccccc2n1C)c1ccc(N2CCOCC2)cc1	2.4µM*	12%	9%	-2%	-2%	21%
O=C(c1cccs1)c1coc2ccc(O)c(CN3CCOCC3)c12	1%	7%	0%	13%	-3%	4%
Cc1cc(/C=C(/C#N)c2cccc(F)c2)c(C)n1-c1cccnc1	8.5µM*	11µM*	5.2µM*	-3%	?	?
Cc1ccc(-c2cc(C(=O)N3CCCC3)c3ccccc3n2)s1	5.4µM*	nt	15%	nt	18%	4%[1.84 µM]
CS(=O)(=O)c1ccc2sc(NC(=O)c3cc4ccccc4o3)nc2c1	2.7µM*	nt	2%	nt	?	?
CCCc1ccc(C(=O)NNc2ccccc2F)cc1	17µM*	nt	?	nt	?	?
Cc1cc(=O)[nH]c2ccc(S(=O)(=O)Nc3ccccc3)cc12	5%	nt	23µM*	nt	-4%	-1%
Cc1nnc(NC(=O)c2ccc3ccccc3c2)s1	11µM*	nt	4.6µM*	nt	1.8µM*	1.4µM*
CCS(=O)(=O)c1ccc(O)c(NC(=O)COc2ccc(Br)cc2)c1	24µM*	1%	-1%	4%	0%	-4%
COc1cccc(NC(=O)c2sc(NC(=O)c3ccncc3)nc2C)c1	19µM*	nt	-4%	nt	-2%	0%
O=C(NCCc1ccccc1)c1cc2ncc(Br)cn2n1	?	?	16µM*	-2%	24%	?
O=S(=O)(N1CCCCC1)N1CCN(c2ccc(F)cc2)CC1	-1%	11%	-5%	1%	-2%	-1%
COc1cccc(-c2nn(C)c3sc(C(=O)NCc4ccc(OC)cc4OC)cc23)c1	-9%	-15%	nt	nt	nt	nt
COc1ccc(C(=O)CNc2ccccc2CO)cc1	17µM*	?	?	-27%	10%	-3%
COc1ccc(C(=O)Oc2ccc(/C=N/Nc3ccc(Cl)c(C(=O)O)c3)cc2OC)cc1	?	nt	10%	nt	?	?
COc1ccc(NC(=O)CN(c2ccc(OC)cc2)S(=O)(=O)c2c(C)nn(C)c2C)cc1	5%	nt	1%	nt	-3%	-3%
O=C(Cc1ccccc1)Nc1cccc([N+](=O)[O-])c1	2%	-23%	0%	4%	-4%	-2%
CN(C)c1ccc(/C=C/c2nc3ccccc3c(=O)n2CCO)cc1	-15%	nt	-2%	nt	15%	9%
COc1ccc(OC)c(CNC(=O)CCc2c(C)nc3c(c2C)c(=O)n(C)c(=O)n3C)c1	1%	10%	nt	nt	nt	nt
COc1cc(NC(=O)Cn2cc(C(=O)c3ccc(F)cc3)c(=O)c3ccc(C)nc32)cc(OC)c1	-6%	nt	nt	nt	nt	nt
COc1cccc(/C=N/NC(=O)c2cc3c(OC)cccc3[nH]2)c1OC	21µM*	1%	-3%	1%	2%	-8%
CC1(C(=O)NC2CCCCC2)Cc2ccccc2C(=O)N1Cc1ccccc1Cl (stereo not given)	-9%	-4%	nt	nt	nt	nt
SMILES	FLuc counter	SMN2 splice up	ELG1 genotox	KinaseGlo FLuc	NPC1 promoter act	Rab9 prom act
O=C(NCc1ccco1)c1cc([N+](=O)[O-])ccc1N1CCOCC1	1%	-7%	-1%	3%	0%	-5%
CCOc1ccc(C(=O)Nc2ccc(NC(=O)c3ccccc3)cc2)cc1Br	2%	-6%	10%	nt	-1%	-4%
Cc1ccc2c(=O)cc(C(=O)Nc3sc4c(c3C(=O)NCC3CCCO3)CCCC4)oc2c1C (stereo not given)	1%	-8%	nt	nt	nt	nt
Cc1csc(NC(=O)c2ccc(C(=O)Nc3nc(C)cs3)cc2)n1	-8%	nt	2%	nt	5%	9%
CCN(C(=O)COc1ncnc2scc(-c3ccc(F)cc3)c12)C1CCS(=O)(=O)C1 (stereo not given)	4%	7%	18µM*	-2%	0%	13%
C=CCN1C(=O)S/C(=C\c2ccc(N3CCOCC3)cc2C)C1=O	6µM*	nt	?	-2%	?	3.5µM*
